# Screening results deposited in PubChem by several laboratories.
# esBAF inh: Bmi1 luciferase reporter increase in mESCs, primary screen, esBAF inhibitor project, mouse ES cells, Bmi1 luciferase knock-in, single point. 24 h; 100% = twice the neutral-well signal. reporter increase, % at 12.5 µM. actives 2% (n = 350,000). AID 602393, 2012; in the data active means activation above about 40%;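 further: 0% = median of the plate's neutral control wells and 100% = double that signal; a rise in the Bmi1 reporter signal indicates esBAF inhibition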
# Wnt bcat act: Wnt/beta-catenin pathway activators, primary screen, cell-based, plate reader, single point; activation, % at 9.35 µM; actives 1.2% (n = 300,000); AID 743398, 2014; Wnt/beta-catenin reporter cell assay, activator; in the data active means activation above about 30%, passing the limit was not always enough;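 further: 0% = neutral control wells and 100% = positive control wells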
# FXN GAA850 act: FXN promoter activators, primary screen, cell-based, luciferase luminescence, HEK293 lucGAA850; activation, % at 6 µM; AID 540364, 2011; actives 0.56% (n = 360,000); HEK293 lucGAA850 FXN promoter luciferase reporter, 24 h; percent of 10 µM SAHA response;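 active means activation above the average of all compounds screened plus 3 SD, cutoff fixed separately per campaign, cut at about 7.5% in these data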;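 further: 0% = DMSO wells and 100% = 10 µM SAHA wells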
# AHR act: AHR activators, primary screen, cell-based, luminescence, luciferase reporter, human; AHR-responsive luciferase reporter cells; activation, % at 5 µM; actives 2.5% (n = 320,000); AID 2796, 2010; in the data active means activation above about 47%;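 further: 0% = vehicle wells and 100% = reference agonist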
# MITF act: activators of MITF-driven TRPM1 promoter reporter, primary screen, cell-based, SK-MEL-5, luciferase, single point | SK-MEL-5 TRPM1-promoter luciferase, 24 h; % of positive control, neutral wells = 0 | activation, % at 12.5 µM | actives 0.75% (n = 300,000);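 active means mean activation of at least 80% with every replicate also reaching 80%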;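 further: 0% = neutral control wells and 100% = parthenolide positive control wells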
# AHR act confirm: AHR activators, confirmation, cell-based, luminescence, luciferase reporter, human | actives 87% (n = 2,300) | shares compounds with AHR act | human cells, AHR-responsive luciferase reporter | activation, % at 9 µM | AID 2845, 2010; in the data active means activation above about 49%;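 further: HepG2 hepatoma cells carrying a DRE-driven firefly luciferase reporter; 0% = vehicle wells and 100% = reference agonist wells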
# PXR counter: human PXR activators, counter-screen for AHR activator project, cell-based, luciferase luminescence; shares compounds with AHR act; cell-based PXR reporter; activation, % at 11.6 µM; actives 88% (n = 2,300); in the data active means activation above about 11%;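 further: human hepatoma DPX-2 cells expressing full-length human PXR; 0% = DMSO and 100% = reference agonist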
# Target sequence (O75469 whole entry, looked up): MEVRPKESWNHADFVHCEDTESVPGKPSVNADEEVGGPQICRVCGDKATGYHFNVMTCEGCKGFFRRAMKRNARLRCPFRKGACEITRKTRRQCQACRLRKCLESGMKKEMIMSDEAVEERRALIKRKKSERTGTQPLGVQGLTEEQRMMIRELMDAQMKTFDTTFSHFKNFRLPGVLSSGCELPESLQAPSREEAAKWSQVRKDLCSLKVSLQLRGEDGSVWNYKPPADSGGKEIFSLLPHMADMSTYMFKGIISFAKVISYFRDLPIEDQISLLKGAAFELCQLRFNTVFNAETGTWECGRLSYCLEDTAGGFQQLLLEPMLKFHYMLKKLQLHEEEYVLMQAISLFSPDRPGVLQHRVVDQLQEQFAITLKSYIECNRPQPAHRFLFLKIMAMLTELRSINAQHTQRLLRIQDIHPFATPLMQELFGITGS
# * hit, by the source's call; ? = inconclusive; . = no result given. The list is not random: actives were taken first. Their share in the collection is about 4.2%.
SMILES,esBAF inh,Wnt bcat act,FXN GAA850 act,AHR act,MITF act,AHR act confirm,PXR counter
COc1ccc2c(C)nc(Nc3nc(C)cc(C)n3)nc2c1,1,.,-5,109*,.,101*,21*
C=CCNC(=O)CCC(=O)NNc1nc2ccccc2c2nc(-c3ccccc3)nn12,.,16,2,100*,-1,61*,13*
COc1ccc(NC(=O)c2ccco2)cc1NC(=O)c1ccc(C)cc1,-4,3,-1,93*,.,106*,13*
Cc1cccc(CN(C)C[C@@H]2OCc3cn(nn3)CCCC(=O)N([C@H](C)CO)C[C@H]2C)c1,-6,.,.,.,.,.,.
CCCNC(=O)C[C@H]1CC[C@@H]2[C@H](COC[C@@H](O)CN2Cc2ccc(Cl)c(Cl)c2)O1,0,.,.,.,.,.,.
COc1ccc(O)c(-c2cc(-c3ccc(F)cc3)n[nH]2)c1,72*,?,4,96*,42,159*,15*
O=C(C[C@@H]1C[C@H]2c3cc(NC(=O)C4CCOCC4)ccc3O[C@H]2[C@@H](CO)O1)NCc1cc(F)ccc1F,-2,.,.,.,.,.,.
CO[C@H]1CN(C)C(=O)c2cc(NC(=O)NC(C)C)ccc2OC[C@@H](C)N(C)C[C@H]1C,5,.,.,.,.,.,.
CN(C)S(=O)(=O)c1ccc2c(c1)C(=O)c1cc(S(=O)(=O)N(C)C)ccc1CC2,-5,-5,0,6,-13,.,.
Cc1ccc(NCCC(=O)c2cccs2)cc1Cl,55*,19,2,86*,29,69*,12*
Cc1cc(NC(=O)c2oc3ccccc3c2C)ccc1-n1cnnn1,20,-4,4,99*,24,100*,14*
CCNC(=O)c1ccc(CSc2nc3ccccc3s2)cc1,.,16,6,44,60,.,.
CCOC(=O)Nc1nnc(-c2ccccc2OC)s1,11,.,2,98*,15,125*,29*
Cc1cc(C)c(C#N)c(SCC(=O)c2cccs2)n1,35,.,2,165*,47,112*,28*
COc1ccc(CN2[C@@H](CO)[C@@H]3c4ccccc4N(C(=O)Nc4ccc(F)cc4)C[C@@H]32)cc1,13,.,.,.,.,.,.
NC(=O)c1c(NC(=O)c2ccccc2)sc2c1CCC2,?,65*,3,125*,25,146*,24*
O=C(C1CCOCC1)N1C[C@H]2[C@@H](c3ccccc31)[C@@H](CO)N2C(=O)Nc1cccc(F)c1,3,.,.,.,.,.,.
Cc1ccsc1C(=O)OCC(=O)Nc1nnc(-c2ccccc2)o1,1,0,0,6,3,.,.
COCCOC(=O)c1[nH]c2c(c1C)C(=O)CC(c1ccccc1)C2 (stereo unspecified),-7,-12,2,115*,-30,56*,124*
N#Cc1c(-c2cccs2)cc(-c2ccccn2)nc1N,15,.,2,80*,-9,98*,23*
C[C@H]1CCCCO[C@@H](CN(C)C(=O)NC2CCCCC2)[C@@H](C)CN([C@@H](C)CO)C(=O)c2cc(NS(=O)(=O)c3cccs3)ccc2O1,4,.,.,.,.,.,.
CCOCC(=O)Nc1c(C(=O)Nc2ccc3c(c2)OCO3)oc2ccccc12,37,?,4,102*,14,106*,51*
CC1=C(C(=O)Nc2ccc(Br)cc2)C(c2ccco2)NC(=O)N1 (stereo unspecified),-2,-2,-1,107*,-9,35,7
COc1ccc(-c2cc(=O)[nH]c3ccccc23)cc1,4,-1,0,2,-11,.,.
C[C@H]1CN([C@@H](C)CO)C(=O)c2cc(NC(=O)Nc3cccc4ccccc34)ccc2O[C@@H]1CN(C)S(=O)(=O)c1cn(C)cn1,0,.,.,.,.,.,.
O=C(Nc1cccc(C(=O)Nc2ccc(Cl)cn2)c1)c1ccccc1,34,2,0,82*,22,12,19*
